Screens (PubChem BioAssay)
HepG2 viability – kills HepG2 cells in TGF-b inhibitor counter-screen. actives 0.76% (n = 410,000). HepG2 CAGA-GFP viability, ATP luminescence, 18 h. Potency, µM (series often up to 46.1 µM), inactives show at the top dose activity change, negative = cytotoxicity, usual class: cytotoxic; further: potency means the concentration at half of the fitted maximal effect
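CellTiter-Glo luminescence gave cytotoxicity after 18 hours at 37 degrees C. The cells were HepG2 CAGA-GFP in 1% FBS DMEM, stimulated with 500 pg/mL TGF-beta after compound addition. %Activity was normalised to no-cell wells (complete cell-killing) and DMSO (no toxicity), and curves were fitted and classified.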
DT40 TDP1 CPT – growth inhibition of DT40 Tdp1-/-;hTDP1 cells with camptothecin (screen for TDP1 inhibitors) | chicken DT40 Tdp1-/-;hTDP1 cells + 20 nM CPT, ATP luminescence, 48 h | Potency, µM (top dose mostly 46.2 µM), without a hit: top-dose activity change, negative = growth inhibition, usual class: inhibitors | actives 12% (n = 420,000) | AID 686979; further: potency means the concentration at half of the fitted maximal effect; on the % scale 0 is the no-effect control and ±100 the full control effect; nearly all actives have a fitted effect of over 55% in size
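Cell growth measured by CellTiter-Glo luminescence after a minimum 48 h, 37 C compound exposure with 20 nM CPT in Tdp1-knockout DT40 cells stably expressing hTDP1, seeded 400/well; qHTS titration format.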
TDP1 cell noCPT – qHTS for Inhibitors of human tyrosyl-DNA phosphodiesterase 1 (TDP1): qHTS in cells in absence of CPT | DT40 Tdp1-/- hTDP1 cells, no CPT, ATP luminescence, 48 h | Potency, µM (top dose mostly 46.2 µM), inactives show top-dose activity change, negative = growth inhibition, usual class: inhibitors | actives 15% (n = 420,000) | AID 686978, 2013; further: potency means the concentration at half of the fitted maximal effect; on the % scale 0 is the no-effect control and ±100 the full control effect; nearly all actives have a fitted effect of over 55% in size
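Growth of hTDP1-complemented DT40 Tdp1-knockout cells is measured by ATP luminescence after at least 48 hr compound exposure at 37 °C, with DMSO substituting for the 20 nM CPT used in the parallel screen.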
TDP1 block – inhibitors of human tyrosyl-DNA phosphodiesterase TDP1; Q9NUW8; recombinant TDP1, AlphaScreen DNA substrate cleavage; Potency, µM (titrated, usually from 130 µM), for inactives: at the top dose activity change, negative = inhibition, actives largely listed as inhibitors; actives 0.28% (n = 350,000); further: potency means the concentration at half of the fitted maximal effect; on the % scale 0 is the no-effect control and ±100 the full control effect; nearly all actives have a fitted effect of over 40% in size
Target sequence (Q9NUW8 whole entry, looked up): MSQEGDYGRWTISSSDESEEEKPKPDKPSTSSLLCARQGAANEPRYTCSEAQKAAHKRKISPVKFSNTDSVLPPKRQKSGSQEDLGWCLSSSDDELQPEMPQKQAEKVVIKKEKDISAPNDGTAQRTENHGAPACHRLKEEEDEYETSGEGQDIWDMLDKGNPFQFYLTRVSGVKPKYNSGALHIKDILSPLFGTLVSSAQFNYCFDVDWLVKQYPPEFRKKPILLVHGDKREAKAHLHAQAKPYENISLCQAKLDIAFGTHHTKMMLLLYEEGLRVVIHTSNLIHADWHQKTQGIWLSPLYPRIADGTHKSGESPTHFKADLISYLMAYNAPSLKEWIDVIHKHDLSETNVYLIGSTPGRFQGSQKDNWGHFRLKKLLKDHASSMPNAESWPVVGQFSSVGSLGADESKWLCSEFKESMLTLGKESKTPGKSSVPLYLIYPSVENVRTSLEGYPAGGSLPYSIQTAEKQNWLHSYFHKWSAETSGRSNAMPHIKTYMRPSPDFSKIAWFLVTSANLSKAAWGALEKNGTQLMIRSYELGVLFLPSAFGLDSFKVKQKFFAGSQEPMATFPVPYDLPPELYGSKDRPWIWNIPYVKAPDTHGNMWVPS
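AlphaScreen read-out: signal falls as enzyme removes the 3' tyrosine-FITC from a 5'-biotinylated DNA oligo (15 nM, 5 min, RT). Enzyme was E. coli-made recombinant Tdp1 at 1 nM, exposed to compound for 15 min beforehand; beads 10 ug/ml, 10 min.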
IL1B secr inh – inhibitors of inflammasome signaling (IL-1 beta secretion) | THP-1 LPS/ATP IL-1B secretion, AlphaLISA, 16 h; hits give low values | activity change, % at 57.5 µM | actives 4.7% (n = 360,000) | AID 743279; in the data active means activity change below about -50%; inconclusive means mostly about -30% to -49%; further: on the % scale 0 is the no-effect control and ±100 the full control effect
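Secreted IL-1B measured by AlphaLISA bead assay after 16 h compound exposure of THP-1 cells; compounds (final up to 57.5 uM) added 1 h before LPS (250 ng/mL) and ATP (1.25 mM) stimulation; lower signal means less secretion.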
TGFb SMAD3 inh – blocks TGF-b signaling; HepG2 CAGA-GFP TGF-b/SMAD3 reporter, GFP fluorescence, 18 h; TGF-beta stimulated, 500 pg/mL final; Potency, µM (series often up to 46.1 µM), inactives show top-dose activity, negative = inhibition, actives largely listed as inhibitors; actives 1.2% (n = 410,000); AID 588855; further: potency means the concentration at half of the fitted maximal effect; on the % scale 0 is the no-effect control and ±100 the full control effect; nearly all actives have a fitted effect of over 65% in size
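Inhibition was scored as loss of TGF-beta-induced (500 pg/mL final, 18 hours, 37 degrees C) GFP in HEPG2 cells carrying a CAGA-GFP reporter, in DMEM with 1% FBS. Well GFP was summed per cell; Activity was normalised to unstimulated and stimulated DMSO wells, then concentration-response fitting.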
* hit, by the source's call; ? = inconclusive; . = no result shown. Most compounds without a hit are left out; they make up all but 19% or so of the library. Unless noted, the call rests on the fitted dose curve; in most records, active means well fitted curve in the direction sought with a large enough effect; inconclusive means small, poorly fitted or top-dose-only effect, or another doubt; inactive means no such curve, though single readings can be large; an effect the other way counts as inactive or inconclusive.

SMILES | HepG2 viability | DT40 TDP1 CPT | TDP1 cell noCPT | TDP1 block | IL1B secr inh | TGFb SMAD3 inh
CCOc1ccc(C(=O)Nc2cc3c(cc2N2CCCC2)n(CC)c(=O)n3CC)cc1OCC | 6.1% | ? | ? | 9.7% | 15.0 | 1.0%
CC(NC(=O)c1ccc2c(=O)n3c(nc2c1)CCCCC3)c1ccccc1 (configuration not stated) | 2.8% | -3.5% | -28.1% | -0.3% | 10.8 | 1.2%
O=[N+]([O-])c1ccc(Oc2cccnc2)c([N+](=O)[O-])c1 | -20.9% | 4.11µM* | 5.8µM* | . | -111.6* | ?
COc1cccc(CNC(=O)Cn2ncc3c(=O)oc4ccccc4c32)c1 | -9.8% | ? | ? | -2.3% | 26.8 | 0.2%
CCOC(=O)Cn1nc(/C=C/c2ccccc2)ccc1=O | 7.6% | -18.6% | -16.3% | -4.0% | -2.6 | 2.9%
O=C(CC1(O)C(=O)N(CCc2ccccc2)c2ccc(Br)cc21)c1ccc(F)cc1 (configuration not stated) | -99.4% | ? | 16.4µM* | . | . | ?
Cc1ccsc1C(=O)N1CCC1(C)C(=O)NCc1cccc2ccccc12 (configuration not stated) | 1.1% | ? | ? | . | -14.9 | 41.3%
CC(C)N(CCNC(=O)COc1ccc2oc3c(c2c1)CCCC3)C(C)C | -34.3% | ? | 23.1µM* | 2.5% | -77.3* | 0.0%
CN(C)CCN1C(=O)c2cccc3cc([N+](=O)[O-])cc(c23)C1=O | -13.8% | 0.206µM* | 0.259µM* | . | -101.9* | 6.31µM*
CC(=O)c1c(C)oc2ccc(NS(=O)(=O)c3ccc(F)cc3C)cc12 | -15.1% | 23.1µM* | 18.4µM* | . | 7.3 | ?
CC1CCCCC1Nc1ncnc2sccc12 (configuration not stated) | -30.8% | 18.4µM* | ? | 7.3% | 10.6 | 2.3%
COc1ccc(C(C(=O)NC(C)(C)C)n2c(-c3ccc(-c4ccccc4)cc3)nc3ccccc32)cc1 (configuration not stated) | . | ? | 13µM* | . | 7.6 | .
Cc1ccc(Cn2c(CN3CCC(C(=O)NCc4cccnc4)CC3)cc3ccccc32)cc1 | 11.2µM* | ? | ? | 5.4% | . | ?
CCCCn1c(=N)n(CC(O)COc2ccc(C)cc2)c2ccccc21 (configuration not stated) | 12.6µM* | 6.51µM* | 4.11µM* | 2.9% | -73.2* | ?
O=C(COC(=O)/C=C/c1ccc(Cl)cc1)Nc1cccc(S(=O)(=O)NC2=NCCCCC2)c1 | 6.9% | ? | -30.1% | -0.1% | -9.1 | 3.4%
Cc1cc(C)c(/C=C/c2onc(C)c2S(=O)(=O)N2CCC(C(=O)Nc3cccc(C)c3C)CC2)c(C)c1 | -7.9% | 5.17µM* | 6.51µM* | 3.0% | . | -0.1%
CCOC(=O)C(C)On1c(-c2cccc(Cl)c2)nc2ccc([N+](=O)[O-])cc21 (configuration not stated) | -28.9% | ? | 20.6µM* | 9.8% | -17.5 | ?
CCN(CC)C(=O)C1=C(C)N(CCCN2CCCC2=O)C(=O)C(CC(=O)NCCCN(C)C)C1 (configuration not stated) | 6.4% | -6.7% | -9.3% | . | 11.6 | 17.7%
O=C(O)Cn1cc(CN2CCOCC2)c2ccccc21 | 4.8% | -0.5% | -18.6% | . | 12.0 | 9.7%
C=CCn1cnc2c(c1=O)c1nc3ccccc3nc1n2/N=C/c1ccccn1 | -16.4% | 16.4µM* | 20.6µM* | 1.0% | -64.9* | 0.1%
CS(=O)(=O)N1CCN(C(=O)c2cc(-c3ccccc3)nc3ccccc23)CC1 | -6.1% | ? | -20.6% | -1.8% | 9.4 | -4.2%
CCN(CC)c1ccc(NS(=O)(=O)c2cc3[nH]c(=O)c(=O)[nH]c3cc2C)c(C)c1 | -17.8% | ? | ? | -8.7% | . | -26.3%
CC(C)(C)NC(=O)C(C1CC1)n1c(-c2ccccc2)nc2ccccc21 (configuration not stated) | . | 10.3µM* | 8.2µM* | . | 17.1 | .
O=C(N/N=C/c1ccc(-c2ccccc2[N+](=O)[O-])o1)c1cncc(Br)c1 | -24.3% | ? | ? | 8.2% | ? | -6.4%
